In PubChem BioAssay (EPA / NIEHS):
Records with an inconclusive call do not appear. Calls of active or inactive are those of the source. The calls were made as follows, unless noted: active = hit-call score of the fitted dose curve at least 0.9, where 1 is the maximum; inactive = score below 0.9.

Assays:
[1] = target: Paired box protein Pax-6 (Homo sapiens) (UniProt P26367); assay: ATG_Pax6_CIS: Attagene CIS-FACTORIAL HepG2 Assay for human Paired Box 6 (PAX6) (AID 2282956); conditions: HepG2 CIS-FACTORIAL PAX6 reporter transcription, RNA readout; actives raise or lower the signal
In short: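 Fluorescent RT-PCR products separated by capillary electrophoresis report PAX6-linked promoter mRNA in HepG2 cells 24 h post-dose. Curves fitted bidirectionally, DMSO as negative control.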

[2] = ATG_PXRE_CIS: Attagene CIS-FACTORIAL HepG2 Assay for human Pregnane X Receptor Element (PXRE) (AID 2282957); conditions: HepG2 Attagene CIS-FACTORIAL PXRE reporter, mRNA; actives raise or lower the signal
In short: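 Fluorescent capillary electrophoresis of amplified reporter cDNA gave the signal, collected 24 h after dosing HepG2 cells that held transfected cis-element reporter constructs.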

[3] = ATG_PPRE_CIS: Attagene CIS-FACTORIAL HepG2 Assay for human Peroxisome Proliferator-activated Response Element (PPRE) (AID 2282958); conditions: HepG2 PPRE cis-element reporter, Attagene transcription factor profiling; actives raise or lower the signal
In short: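 HepG2, transient MRTU transfection (cis promoter elements, endogenous TFs). 24 h dosing. RNA → oligo(dT) RT → PCR → 6-FAM primer extension → HpaI digest → CE. Bidirectional fit vs DMSO.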

[4] = ATG_RORE_CIS: Attagene CIS-FACTORIAL HepG2 Assay for human RAR-related Orphan Receptor Element (RORE) (AID 2282959); conditions: HepG2 Attagene cis-factorial RORE reporter, mRNA; actives raise or lower the signal
In short: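 Transient MRTU transfection of human HepG2 liver cells (FuGene 6); 24 h compound exposure; TriZol RNA, oligo(dT) RT, PCR, FAM labeling, HpaI cut, CE fragment analysis. DMSO = negative control/baseline.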

[5] = ATG_Sox_CIS: Attagene CIS-FACTORIAL HepG2 Assay for human SRY-box transcription factor (SOX) (AID 2282960); conditions: HepG2 Attagene cis-factorial SOX reporter, mRNA; actives raise or lower the signal
In short: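 Endogenous factor activity in human liver HepG2 cells carrying transfected cis-regulated reporter units. RNA taken 24 h post-dose, reverse-transcribed, PCR-amplified and sized by capillary electrophoresis. Gain or loss of signal fitted relative to DMSO.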

[6] = target: Transcription factor Sp1 (Homo sapiens) (UniProt P08047); assay: ATG_Sp1_CIS: Attagene CIS-FACTORIAL HepG2 Assay for human Specificity Protein 1 (Sp1) (AID 2282961); conditions: HepG2 Sp1 cis-reporter transcription, actives raise or lower the signal
In short: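 Transient MRTU-transfected HepG2, 24 h compound exposure. Total RNA → oligo(dT) RT → PCR of reporter → 6-FAM primer extension → HpaI digest → CE. Endpoint fitted both directions vs DMSO.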

[7] = ATG_SREBP_CIS: Attagene CIS-FACTORIAL HepG2 Assay for human Sterol Regulatory Element Binding (SREBP) (AID 2282962); conditions: HepG2 Attagene cis-factorial SREBP reporter, mRNA; actives raise or lower the signal
In short: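 Endogenous factor activity is measured in HepG2 through multiplexed reporter units under cis-element control. Following a 24 h incubation, reporter transcripts are reverse-transcribed, PCR-amplified and sized by capillary electrophoresis; activity is fitted in both directions relative to DMSO.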

[8] = target: Signal transducer and activator of transcription 3 (Homo sapiens) (UniProt P40763); assay: ATG_STAT3_CIS: Attagene CIS-FACTORIAL HepG2 Assay for human Signal Transducer and Activator of Transcription 3 (STAT3) (AID 2282963); conditions: HepG2, Attagene cis-factorial STAT3 reporter transcription; actives raise or lower the signal
In short: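 HepG2, MRTU-transfected, 24 h dosing. RNA → RT → PCR → FAM label → HpaI → CE. Bidirectional fit vs DMSO.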

[9] = ATG_TA_CIS: Attagene CIS-FACTORIAL HepG2 Assay for human TA Basal Promoter (AID 2282964); conditions: HepG2 Attagene CIS-factorial TA basal promoter reporter; actives raise or lower the signal
In short: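 Background-control readout: TA basal promoter reporter mRNA, fitted in both directions relative to DMSO. Measured by RT-PCR and capillary electrophoresis 24 hours after treating HepG2 human liver cells transiently carrying multiplexed cis-regulated reporter constructs.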

[10] = ATG_TCF_b_cat_CIS: Attagene CIS-FACTORIAL HepG2 Assay for human T-Cell-Factor with beta-catenin (TCF/b-cat) (AID 2282965); conditions: HepG2 TCF/beta-catenin cis-reporter transcription, actives raise or lower the signal
In short: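 Using capillary electrophoresis as the read-out, labelled reporter cDNA fragments from transiently transfected HepG2 were sized and quantified. Exposure lasted 24 hours; activity in either direction was referenced to DMSO.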

[11] = ATG_TAL_CIS: Attagene CIS-FACTORIAL HepG2 Assay for human TAL Basal Promoter (AID 2282966); conditions: HepG2 Attagene cis-factorial TAL promoter reporter; actives raise or lower the signal;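 also: background control endpoint measuring basal TAL promoter reporter mRNA not a specific factor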
In short: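 Transiently transfected HepG2 (cis-regulated reporter units), 24 h treatment, mRNA read by fluorescent CE after RT-PCR; bidirectional fit, DMSO baseline.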

[12] = target: Estrogen receptor (Homo sapiens) (UniProt P03372); assay: ATG_ERa_TRANS: Attagene TRANS-FACTORIAL HepG2 Assay for human Estrogen Receptor alpha (ERa) (AID 2282970; active = hit-call score of the fitted dose curve at least 0.9, where 1 is the maximum); conditions: HepG2 Attagene TRANS ERa GAL4 reporter, mRNA
In short: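 One of 30 multiplexed endpoints from a HepG2 TRANS system, this one reports ERa-Gal4-driven reporter mRNA. Transcripts were quantified 24 hours post-dosing by fluorescent RT-PCR and capillary electrophoresis, with activity scored as induction over DMSO.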

[13] = ATG_M_19_TRANS: Attagene TRANS-FACTORIAL HepG2 Assay for M19 Transcription Factor (Internal Marker) (AID 2282974; active = hit-call score of the fitted dose curve at least 0.9, where 1 is the maximum); conditions: HepG2 Attagene TRANS-FACTORIAL M19 internal marker reporter
In short: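 Fluorescence of 6-FAM-labelled reporter cDNA fragments, separated by capillary electrophoresis, served as the readout. These derived from HepG2 cells carrying transfected GAL4-UAS reporter units after 24 h dosing, with DMSO as negative control.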

[14] = ATG_TGFb_CIS: Attagene CIS-FACTORIAL HepG2 Assay for human Transforming Growth Factor (TGF) (AID 2282967); conditions: HepG2 Attagene CIS TGFb reporter, mRNA transcription; actives raise or lower the signal
In short: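 Endogenous TGFB1-linked transcription factor activity read as reporter mRNA via RT-PCR and capillary electrophoresis, 24 h after dosing transiently transfected HepG2 cells. Gain or loss of signal fitted relative to DMSO.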

[15] = ATG_VDRE_CIS: Attagene CIS-FACTORIAL HepG2 Assay for human Vitamin D Receptor Element (VDRE) (AID 2282968); conditions: HepG2 VDRE cis-reporter transcription, actives raise or lower the signal
In short: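 Steps: transfect HepG2 with multiple reporter transcription units; dose chemicals 24 h; isolate RNA; RT-PCR; label with 6-FAM primer extension; HpaI digest; capillary electrophoresis. Curves fitted both directions against DMSO.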

[16] = target: X-box-binding protein 1 (Homo sapiens) (UniProt P17861); assay: ATG_Xbp1_CIS: Attagene CIS-FACTORIAL HepG2 Assay for human X-box Binding Protein 1 (XBP1) (AID 2282972); conditions: HepG2 XBP1 cis-element reporter, Attagene multiplex; actives raise or lower the signal
In short: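 Multiplexed cis-reporter readout in transfected HepG2 liver cells. Exposure lasted 24 hours. Activity in either direction was fitted against DMSO as negative control and baseline.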

[17] = ATG_GAL4_TRANS: Attagene TRANS-FACTORIAL HepG2 Assay for GAL4 (Internal Marker) (AID 2282976; active = hit-call score of the fitted dose curve at least 0.9, where 1 is the maximum); conditions: HepG2 Attagene TRANS GAL4 internal marker reporter
In short: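 HepG2 cells transiently transfected with multiplexed GAL4-UAS reporter constructs were dosed for 24 h. Reporter mRNA was measured by RT-PCR, 6-FAM primer extension, HpaI digestion and capillary electrophoresis, and gain of signal was fitted relative to DMSO.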

[18] = target: Steroid hormone receptor ERR1 (Homo sapiens) (UniProt P11474); assay: ATG_ERRa_TRANS: Attagene TRANS-FACTORIAL HepG2 Assay for human Estrogen-Related Receptor alpha (ERRa) (AID 2282971; active = hit-call score of the fitted dose curve at least 0.9, where 1 is the maximum); conditions: HepG2 Attagene TRANS reporter, ERRa transactivation
In short: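 HepG2 cells transiently transfected with multiplexed GAL4-UAS reporter units reading chimeric ERRa-Gal4 activity; 24 h compound exposure. Reporter mRNA measured by RT-PCR, 6-FAM labelling, HpaI digest and capillary electrophoresis; gain of signal fitted versus DMSO baseline.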

Sequence of Transcription factor Sp1 (Homo sapiens) (P08047 whole entry, looked up): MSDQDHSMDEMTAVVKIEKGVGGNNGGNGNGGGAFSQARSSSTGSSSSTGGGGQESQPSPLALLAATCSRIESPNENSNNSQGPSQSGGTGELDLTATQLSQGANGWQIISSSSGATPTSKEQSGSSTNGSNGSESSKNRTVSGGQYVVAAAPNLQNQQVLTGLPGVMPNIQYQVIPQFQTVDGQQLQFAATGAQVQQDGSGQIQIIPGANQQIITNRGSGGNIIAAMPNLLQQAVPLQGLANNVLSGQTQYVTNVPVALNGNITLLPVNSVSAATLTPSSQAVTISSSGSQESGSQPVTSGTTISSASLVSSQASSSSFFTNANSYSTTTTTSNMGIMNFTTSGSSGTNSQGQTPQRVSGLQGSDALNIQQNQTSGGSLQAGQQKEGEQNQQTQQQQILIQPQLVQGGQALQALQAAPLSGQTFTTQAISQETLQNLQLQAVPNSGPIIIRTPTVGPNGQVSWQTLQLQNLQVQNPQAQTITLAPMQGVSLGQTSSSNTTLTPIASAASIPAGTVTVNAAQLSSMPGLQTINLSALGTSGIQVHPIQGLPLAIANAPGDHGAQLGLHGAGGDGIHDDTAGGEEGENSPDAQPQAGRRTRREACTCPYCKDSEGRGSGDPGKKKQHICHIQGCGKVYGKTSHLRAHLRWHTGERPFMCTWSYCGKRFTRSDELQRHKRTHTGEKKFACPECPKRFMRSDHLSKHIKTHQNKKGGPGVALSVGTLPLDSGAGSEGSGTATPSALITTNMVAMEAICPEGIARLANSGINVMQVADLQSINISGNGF
Sequence of Paired box protein Pax-6 (Homo sapiens) (P26367 whole entry, looked up): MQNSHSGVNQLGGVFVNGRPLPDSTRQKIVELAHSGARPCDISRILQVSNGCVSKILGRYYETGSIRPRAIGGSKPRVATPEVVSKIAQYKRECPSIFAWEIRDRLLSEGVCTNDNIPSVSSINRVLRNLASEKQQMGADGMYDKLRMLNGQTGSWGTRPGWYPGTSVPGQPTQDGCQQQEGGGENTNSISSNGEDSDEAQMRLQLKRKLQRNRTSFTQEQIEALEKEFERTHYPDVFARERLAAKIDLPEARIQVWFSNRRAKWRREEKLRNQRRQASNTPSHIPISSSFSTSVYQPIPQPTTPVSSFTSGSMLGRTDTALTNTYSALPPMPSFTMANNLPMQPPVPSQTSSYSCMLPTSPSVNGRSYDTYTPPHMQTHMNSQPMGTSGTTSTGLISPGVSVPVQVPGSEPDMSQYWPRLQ
Sequence of X-box-binding protein 1 (Homo sapiens) (P17861 whole entry, looked up): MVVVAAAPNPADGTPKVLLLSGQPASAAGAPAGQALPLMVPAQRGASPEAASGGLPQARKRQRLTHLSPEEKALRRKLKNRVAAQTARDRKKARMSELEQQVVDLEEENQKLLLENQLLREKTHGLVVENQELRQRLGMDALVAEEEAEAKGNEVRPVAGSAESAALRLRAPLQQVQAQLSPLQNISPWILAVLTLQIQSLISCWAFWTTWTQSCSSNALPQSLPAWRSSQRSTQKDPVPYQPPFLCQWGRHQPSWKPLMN
Sequence of Estrogen receptor (Homo sapiens) (P03372 whole entry, looked up, the tested form may be a part): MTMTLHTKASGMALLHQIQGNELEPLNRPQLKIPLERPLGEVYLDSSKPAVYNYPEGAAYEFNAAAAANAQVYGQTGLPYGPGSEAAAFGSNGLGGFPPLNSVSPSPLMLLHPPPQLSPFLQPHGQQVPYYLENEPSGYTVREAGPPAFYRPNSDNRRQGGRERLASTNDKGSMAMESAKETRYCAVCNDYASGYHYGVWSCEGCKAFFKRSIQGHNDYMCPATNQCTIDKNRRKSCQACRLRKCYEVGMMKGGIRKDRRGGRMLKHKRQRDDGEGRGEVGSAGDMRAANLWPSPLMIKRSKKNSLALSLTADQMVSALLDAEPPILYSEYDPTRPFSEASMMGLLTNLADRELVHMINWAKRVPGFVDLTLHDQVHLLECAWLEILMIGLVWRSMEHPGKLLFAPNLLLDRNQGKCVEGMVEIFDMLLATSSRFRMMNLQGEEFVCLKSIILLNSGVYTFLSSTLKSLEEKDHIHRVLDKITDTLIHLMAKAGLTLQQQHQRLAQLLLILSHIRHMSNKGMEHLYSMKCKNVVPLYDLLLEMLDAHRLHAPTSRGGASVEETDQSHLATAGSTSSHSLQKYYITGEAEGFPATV
Sequence of Steroid hormone receptor ERR1 (Homo sapiens) (P11474 whole entry, looked up, the tested form may be a part): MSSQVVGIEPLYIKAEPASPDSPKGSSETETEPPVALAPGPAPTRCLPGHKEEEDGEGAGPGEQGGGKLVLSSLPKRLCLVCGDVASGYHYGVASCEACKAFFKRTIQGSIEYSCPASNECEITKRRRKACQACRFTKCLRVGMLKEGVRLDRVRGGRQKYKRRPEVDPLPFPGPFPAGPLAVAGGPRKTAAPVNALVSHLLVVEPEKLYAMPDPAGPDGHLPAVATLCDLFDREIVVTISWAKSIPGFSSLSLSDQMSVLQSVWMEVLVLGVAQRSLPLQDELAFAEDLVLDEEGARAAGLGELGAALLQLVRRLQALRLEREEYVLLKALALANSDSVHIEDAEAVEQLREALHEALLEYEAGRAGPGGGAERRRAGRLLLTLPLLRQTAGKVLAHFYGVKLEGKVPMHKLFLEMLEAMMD
Sequence of Signal transducer and activator of transcription 3 (Homo sapiens) (P40763 whole entry, looked up): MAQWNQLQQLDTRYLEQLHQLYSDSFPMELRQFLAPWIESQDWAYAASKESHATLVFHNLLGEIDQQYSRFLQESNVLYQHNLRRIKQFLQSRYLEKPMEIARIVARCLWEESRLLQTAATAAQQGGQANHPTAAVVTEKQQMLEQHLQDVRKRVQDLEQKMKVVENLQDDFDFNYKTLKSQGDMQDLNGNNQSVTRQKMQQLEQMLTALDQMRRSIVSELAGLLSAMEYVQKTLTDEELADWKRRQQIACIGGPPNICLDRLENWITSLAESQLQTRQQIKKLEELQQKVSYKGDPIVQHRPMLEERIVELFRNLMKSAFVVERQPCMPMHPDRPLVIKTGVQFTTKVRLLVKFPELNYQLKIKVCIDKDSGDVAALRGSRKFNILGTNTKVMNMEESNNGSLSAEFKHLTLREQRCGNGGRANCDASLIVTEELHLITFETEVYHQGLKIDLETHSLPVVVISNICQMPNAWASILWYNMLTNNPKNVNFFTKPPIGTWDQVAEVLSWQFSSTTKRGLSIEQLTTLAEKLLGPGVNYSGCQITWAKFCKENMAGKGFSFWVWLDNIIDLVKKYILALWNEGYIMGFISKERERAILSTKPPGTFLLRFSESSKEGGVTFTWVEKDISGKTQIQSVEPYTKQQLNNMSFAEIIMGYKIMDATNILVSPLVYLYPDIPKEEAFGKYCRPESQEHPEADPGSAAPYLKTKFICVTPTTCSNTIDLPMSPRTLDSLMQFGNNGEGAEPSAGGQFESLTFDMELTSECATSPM

| SMILES | outcome [1] | outcome [2] | outcome [3] | outcome [4] | outcome [5] | outcome [6] | outcome [7] | outcome [8] | outcome [9] | outcome [10] | outcome [11] | outcome [12] | outcome [13] | AC50 [2] | outcome [14] | outcome [15] | outcome [16] | outcome [17] | outcome [18] | AC50 [12] |
| --- | --- | --- | --- | --- | --- | --- | --- | --- | --- | --- | --- | --- | --- | --- | --- | --- | --- | --- | --- | --- |
| NC(N)=NC(N)=NCCc1ccccc1 | inactive | inactive | inactive | inactive | inactive | inactive | inactive | inactive | inactive | inactive | inactive | inactive | inactive |  |  |  |  |  |  |  |
| CC1(C)CC(=O)CC(C)(C)N1 | inactive |  | inactive | inactive | inactive | inactive | inactive | inactive | inactive | inactive | inactive |  |  | 36.2 µM (active) | inactive | inactive | inactive | inactive |  |  |
| CCC(=O)OC/C=C(\C)CCC=C(C)C | inactive |  | inactive | inactive | inactive | inactive | inactive | inactive | inactive |  | inactive | inactive | inactive | 44 µM (active) |  |  | inactive | inactive |  |  |
| CC1(C)CC(N)CC(C)(CN)C1 (stereo not drawn) | inactive | inactive | inactive |  | inactive | inactive | inactive | inactive | inactive | inactive | inactive | inactive |  |  | inactive |  | inactive |  |  |  |
| CCCCCC1C(=O)CCC1CC(=O)OC (stereo not drawn) | inactive | inactive | inactive |  | inactive | inactive | inactive | inactive | inactive | inactive | inactive | inactive |  |  |  | inactive | inactive |  |  |  |
| CC(CCO)CC(C)(C)C (stereo not drawn) | inactive | inactive |  | inactive | inactive | inactive | inactive | inactive | inactive | inactive | inactive | inactive | inactive |  | inactive | inactive |  |  |  |  |
| NS(=O)(=O)c1cc(C(=O)O)c(NCc2ccco2)cc1Cl | inactive | inactive | inactive | inactive | inactive | inactive | inactive | inactive | inactive | inactive | inactive |  |  |  | inactive | inactive | inactive | inactive |  |  |
| CC1=CCC(C(C)(C)O)CC1 (stereo not drawn) | inactive | inactive | inactive |  | inactive | inactive | inactive | inactive | inactive | inactive | inactive | inactive |  |  | inactive | inactive | inactive |  |  |  |
| O=C1CCC(=O)N1 | inactive | inactive | inactive | inactive | inactive | inactive | inactive | inactive | inactive |  | inactive | inactive |  |  | inactive | inactive | inactive |  | inactive |  |
| CCCCCCCOC(C)=O | inactive |  | inactive | inactive | inactive | inactive | inactive | inactive | inactive | inactive | inactive |  |  | 31 µM (active) |  | inactive |  |  |  | 17.6 µM (active) |
| CC1=CC(O)CC(C)(C)C1 (stereo not drawn) | inactive |  | inactive |  | inactive | inactive | inactive | inactive | inactive | inactive | inactive |  |  | 10.8 µM (active) | inactive | inactive | inactive | inactive | inactive |  |
| CCOCC(C)O (stereo not drawn) | inactive |  | inactive | inactive | inactive | inactive | inactive | inactive | inactive | inactive |  | inactive |  | 45.3 µM (active) | inactive |  |  |  | inactive |  |
| O=C(O)c1cccc(Cl)n1 | inactive | inactive | inactive |  | inactive | inactive | inactive | inactive | inactive | inactive | inactive | inactive | inactive |  | inactive |  |  |  |  |  |
| CCn1cc(C(=O)O)c(=O)c2ccc(C)nc21 | inactive | inactive | inactive |  | inactive | inactive | inactive | inactive |  |  |  |  |  |  | inactive |  | inactive | inactive | inactive |  |
| CC1=CC[C@@H](C(C)(C)O)CC1 | inactive | inactive | inactive |  | inactive | inactive | inactive | inactive | inactive | inactive | inactive | inactive |  |  | inactive | inactive | inactive |  |  |  |
| CC(C)C(=O)c1ccccc1 | inactive | inactive | inactive | inactive | inactive | inactive | inactive | inactive | inactive |  | inactive |  | inactive |  | inactive |  | inactive | inactive | inactive | 0.604 µM (active) |
| ClCCOCCOCCCl | inactive | inactive | inactive | inactive | inactive | inactive | inactive | inactive | inactive | inactive | inactive |  |  |  | inactive |  |  | inactive |  |  |
| CC1=CC[C@@H]2C[C@H]1C2(C)C | inactive | inactive | inactive | inactive | inactive | inactive | inactive | inactive | inactive | inactive | inactive |  |  |  | inactive | inactive | inactive |  |  |  |
| CCCCCCCC1CCCC1=O (stereo not drawn) | inactive |  | inactive | inactive | inactive | inactive | inactive | inactive | inactive | inactive | inactive | inactive |  | 27.9 µM (active) | inactive |  | inactive | inactive |  |  |
